Test results from PubChem BioAssay (NCI).
The panel holds about 83,000 compounds, 20% with a hit somewhere; the sample as a whole holds those more often.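 A percent growth of 40 corresponds to 60% growth inhibition; 0 means no net growth; -100 means all cells died. Active threshold: below 10.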 Calls of active or inactive are those of the source.

Assays:
Assay in all cases: NCI-60 one-dose screen, 48 h (100 = growth as untreated, 0 = no growth, -100 = all killed)
Settings in all cases: 10 µM unless noted
HT29 colon = test system: HT29 colon
SNB-75 CNS = test system: SNB-75 CNS
SNB-19 CNS = test system: SNB-19 CNS
U251 CNS = test system: U251 CNS
PC-3 prostate = test system: PC-3 prostate
UACC-62 melanoma = test system: UACC-62 melanoma
LOX IMVI melanoma = test system: LOX IMVI melanoma
SK-MEL-28 melanoma = test system: SK-MEL-28 melanoma
SK-MEL-2 melanoma = test system: SK-MEL-2 melanoma
EKVX NSCLC = test system: EKVX NSCLC
SN12C renal = test system: SN12C renal
UO-31 renal = test system: UO-31 renal
TK-10 renal = test system: TK-10 renal
ACHN renal = test system: ACHN renal
CAKI-1 renal = test system: CAKI-1 renal
A498 renal = test system: A498 renal
CCRF-CEM leukemia = test system: CCRF-CEM leukemia
MOLT-4 leukemia = test system: MOLT-4 leukemia
SR leukemia = test system: SR leukemia
SK-MEL-5 melanoma = test system: SK-MEL-5 melanoma

Measured: growth

COc1cccc(/C=C2\COc3ccc(O)c(O)c3C2=O)c1OC
active: UACC-62 melanoma 8.54% | LOX IMVI melanoma -72.6% | SN12C renal -62.7% | UO-31 renal -94.7% | ACHN renal -60.1% | CCRF-CEM leukemia 3.28% | MOLT-4 leukemia -12.8% | SR leukemia -8.94%
inactive: HT29 colon 21.6% | SNB-75 CNS 21.8% | SNB-19 CNS 31.6% | U251 CNS 10.9% | PC-3 prostate 19.5% | SK-MEL-28 melanoma 47% | SK-MEL-2 melanoma 97.3% | EKVX NSCLC 70.4% | TK-10 renal 11.7% | CAKI-1 renal 22.6% | A498 renal 80.3%

CC(C)c1nc(N(C)S(C)(=O)=O)nc(-c2ccc(F)cc2)c1/C=C/[C@@H](O)C[C@@H](O)CC(=O)O
inactive: HT29 colon 104% | SNB-75 CNS 107% | SNB-19 CNS 115% | U251 CNS 61.7% | PC-3 prostate 69.3% | UACC-62 melanoma 102% | LOX IMVI melanoma 81.3% | SK-MEL-28 melanoma 107% | SK-MEL-2 melanoma 97.8% | EKVX NSCLC 91.2% | SN12C renal 96.2% | UO-31 renal 75% | TK-10 renal 107% | ACHN renal 97.1% | CAKI-1 renal 97.6% | A498 renal 56.2% | CCRF-CEM leukemia 104% | MOLT-4 leukemia 109%

COc1cc(C2CC(=O)Nc3c2cc(Br)c2ccccc32)cc(Br)c1OC (stereo not given)
active: HT29 colon 6.78% | SNB-75 CNS -42.7% | UO-31 renal 0.792% | TK-10 renal -7.53% | ACHN renal 5.63% | CAKI-1 renal 3.19% | A498 renal -2.63% | SR leukemia -53.1%
inactive: SNB-19 CNS 60.7% | U251 CNS 17.2% | PC-3 prostate 39% | UACC-62 melanoma 51.7% | LOX IMVI melanoma 28.3% | SK-MEL-28 melanoma 73% | SK-MEL-2 melanoma 58.7% | EKVX NSCLC 41.7% | SN12C renal 54.5% | CCRF-CEM leukemia 11.1% | MOLT-4 leukemia 30.9%

Cn1[nH]cc(/C=N/C(N)=O)c1=O
inactive: HT29 colon 115% | SNB-75 CNS 106% | SNB-19 CNS 106% | U251 CNS 103% | PC-3 prostate 108% | UACC-62 melanoma 105% | LOX IMVI melanoma 96.1% | SK-MEL-28 melanoma 115% | SK-MEL-2 melanoma 109% | EKVX NSCLC 123% | SN12C renal 108% | UO-31 renal 106% | ACHN renal 109% | CAKI-1 renal 109% | A498 renal 104% | CCRF-CEM leukemia 94.8% | MOLT-4 leukemia 105% | SR leukemia 103%

Cc1c(NCc2nnc3n(Cc4ccccc4)c(=O)c4c5c(sc4n23)CCCC5)c(=O)n(-c2ccccc2)n1C
active: CCRF-CEM leukemia 4.57%
inactive: HT29 colon 77.2% | SNB-75 CNS 98% | SNB-19 CNS 79.9% | U251 CNS 97.6% | SK-MEL-5 melanoma 81% | UACC-62 melanoma 80% | LOX IMVI melanoma 91.6% | SK-MEL-28 melanoma 103% | SK-MEL-2 melanoma 97.1% | EKVX NSCLC 84.7% | SN12C renal 96.5% | UO-31 renal 71.4% | TK-10 renal 93.3% | ACHN renal 96% | CAKI-1 renal 78% | A498 renal 75.1% | MOLT-4 leukemia 52.7% | SR leukemia 68.7%

O=C(c1nn(-c2ccc(Cl)cc2)cc1O)n1nc(C(F)(F)F)cc1-c1ccccc1
active: CAKI-1 renal -20.6% | CCRF-CEM leukemia 0.973% | SR leukemia -30.4%
inactive: HT29 colon 37.8% | SNB-75 CNS 55.4% | SNB-19 CNS 51.2% | U251 CNS 46.8% | SK-MEL-5 melanoma 59% | UACC-62 melanoma 44.2% | LOX IMVI melanoma 32.8% | SK-MEL-28 melanoma 53% | SK-MEL-2 melanoma 67.9% | EKVX NSCLC 31.5% | SN12C renal 45.9% | UO-31 renal 37% | TK-10 renal 69.3% | ACHN renal 38.8% | A498 renal 76% | MOLT-4 leukemia 13.1%

O=c1c(O)cccn1CCCNCCCN(CCCn1cccc(O)c1=O)CCCn1cccc(O)c1=O
inactive: HT29 colon 111% | SNB-75 CNS 104% | SNB-19 CNS 99.8% | U251 CNS 93.8% | SK-MEL-5 melanoma 105% | UACC-62 melanoma 100% | LOX IMVI melanoma 83.8% | SK-MEL-28 melanoma 116% | SK-MEL-2 melanoma 122% | EKVX NSCLC 93% | SN12C renal 87% | UO-31 renal 104% | TK-10 renal 108% | ACHN renal 101% | CAKI-1 renal 103% | A498 renal 129% | CCRF-CEM leukemia 147%

COc1cc(-c2cc(C(=O)Nc3nc4ccccc4s3)nc3cc(-c4ccccc4)nn23)cc(OC)c1OC
inactive: HT29 colon 17.4% | SNB-75 CNS 36.6% | SNB-19 CNS 98.5% | U251 CNS 66.7% | SK-MEL-5 melanoma 35.5% | UACC-62 melanoma 67.8% | LOX IMVI melanoma 27.4% | SK-MEL-28 melanoma 39.9% | SK-MEL-2 melanoma 73.7% | EKVX NSCLC 107% | SN12C renal 99.5% | UO-31 renal 87.9% | TK-10 renal 106% | ACHN renal 101% | CAKI-1 renal 84.6% | A498 renal 127% | CCRF-CEM leukemia 72.3% | MOLT-4 leukemia 76% | SR leukemia 67%

O=C(C=C=Nc1ccccc1)C(=O)N=C=Cc1ccccc1
inactive: HT29 colon 52.1% | SNB-75 CNS 75.8% | SNB-19 CNS 92.3% | U251 CNS 83.7% | SK-MEL-5 melanoma 74.3% | UACC-62 melanoma 67% | SK-MEL-28 melanoma 68.2% | SK-MEL-2 melanoma 49.2% | EKVX NSCLC 72.6% | SN12C renal 77.7% | CAKI-1 renal 17.7% | A498 renal 102%
active: LOX IMVI melanoma -47.5% | UO-31 renal -51.3% | TK-10 renal -20.3% | ACHN renal -58.3% | CCRF-CEM leukemia -35.5% | MOLT-4 leukemia -16.3% | SR leukemia 3.67%

COc1ccc(-c2cc(C(=O)Nc3nc4cc(C)c(C)cc4s3)nc3cc(-c4ccccc4)nn23)cc1OC
inactive: HT29 colon 93.1% | SNB-75 CNS 87.9% | SNB-19 CNS 108% | U251 CNS 111% | SK-MEL-5 melanoma 110% | UACC-62 melanoma 107% | LOX IMVI melanoma 95.1% | SK-MEL-28 melanoma 94.4% | SK-MEL-2 melanoma 113% | EKVX NSCLC 107% | SN12C renal 107% | UO-31 renal 103% | TK-10 renal 125% | ACHN renal 106% | CAKI-1 renal 91.3% | A498 renal 129% | CCRF-CEM leukemia 84.2% | MOLT-4 leukemia 98.7% | SR leukemia 62.8%

C/C(=C\CCc1ccsc1)CC/C=C(\C)CCCN1CCN(CCO)CC1
active: HT29 colon -34.4% | U251 CNS 6.55% | UACC-62 melanoma -73.9% | MOLT-4 leukemia 2.14% | SR leukemia -29.1%
inactive: SNB-75 CNS 42.7% | SNB-19 CNS 64% | PC-3 prostate 55.3% | SK-MEL-28 melanoma 58.1% | SN12C renal 55.2% | UO-31 renal 62.1% | TK-10 renal 40% | ACHN renal 50.6% | CAKI-1 renal 77.6% | A498 renal 39.2% | CCRF-CEM leukemia 24.1%

C/C(=C\CCc1ccsc1)CC/C=C(\C)CCCN1CCC(CO)CC1
inactive: SNB-75 CNS 41.1% | SNB-19 CNS 52.6% | PC-3 prostate 41.2% | SN12C renal 51.5% | TK-10 renal 22.6% | ACHN renal 44% | CAKI-1 renal 45.3% | A498 renal 25.5%
active: HT29 colon -42.6% | U251 CNS -3.53% | UACC-62 melanoma -83.4% | SK-MEL-28 melanoma 9.39% | CCRF-CEM leukemia 2.24% | MOLT-4 leukemia -22.2% | SR leukemia -44.8%

Cc1nc2c(O)cccc2cc1CO
inactive: HT29 colon 99.8% | SNB-75 CNS 78.2% | SNB-19 CNS 104% | U251 CNS 109% | SK-MEL-5 melanoma 98.5% | UACC-62 melanoma 94.6% | LOX IMVI melanoma 106% | SK-MEL-28 melanoma 139% | SK-MEL-2 melanoma 122% | EKVX NSCLC 107% | SN12C renal 105% | UO-31 renal 103% | TK-10 renal 168% | ACHN renal 110% | CAKI-1 renal 104% | A498 renal 131% | CCRF-CEM leukemia 107% | MOLT-4 leukemia 105% | SR leukemia 67.7%

O=C1CCCN1C1CCN(Cc2cc3ccccc3[nH]c2=O)c2ccccc21 (stereo not given)
inactive: HT29 colon 92.9% | SNB-75 CNS 79.3% | SNB-19 CNS 96.8% | U251 CNS 96.1% | SK-MEL-5 melanoma 86.1% | UACC-62 melanoma 85.5% | LOX IMVI melanoma 90.4% | SK-MEL-28 melanoma 103% | SK-MEL-2 melanoma 96.1% | EKVX NSCLC 79% | SN12C renal 88.3% | UO-31 renal 52.5% | TK-10 renal 93.3% | ACHN renal 89.1% | CAKI-1 renal 79.3% | A498 renal 111% | CCRF-CEM leukemia 76.4% | MOLT-4 leukemia 68.7% | SR leukemia 73.1%

CN1CCN(CC(=O)Nc2nc3c(s2)Nc2cc(Cl)c(Cl)cc2NC3=O)CC1
inactive: HT29 colon 99.1% | SNB-75 CNS 96.3% | SNB-19 CNS 104% | U251 CNS 95% | PC-3 prostate 97.7% | UACC-62 melanoma 109% | SK-MEL-28 melanoma 111% | SN12C renal 109% | UO-31 renal 85.4% | TK-10 renal 95.8% | ACHN renal 105% | CAKI-1 renal 102% | A498 renal 106% | CCRF-CEM leukemia 99.8% | MOLT-4 leukemia 90.8% | SR leukemia 98.8%

CCC(=O)Nc1ccccc1C#C/C=C\C#Cc1ccccc1C(F)(F)F
inactive: HT29 colon 47.9% | SNB-75 CNS 32.3% | SNB-19 CNS 66.4% | U251 CNS 34.9% | SK-MEL-5 melanoma 60.2% | UACC-62 melanoma 38.2% | LOX IMVI melanoma 56.1% | SK-MEL-28 melanoma 83.8% | SK-MEL-2 melanoma 12.4% | EKVX NSCLC 52.7% | SN12C renal 58.8% | UO-31 renal 22.4% | TK-10 renal 75% | ACHN renal 53.4% | CAKI-1 renal 45% | A498 renal 11.8% | CCRF-CEM leukemia 39.1% | MOLT-4 leukemia 74.2% | SR leukemia 117%
